Screening data: PubChem, National Center for Advancing Translational Sciences (NCATS)
Shown are actives, neighbours in structure and some others; about 19% of the full set was active somewhere.
DT40 TDP1 CPT – growth inhibition of DT40 Tdp1-/-;hTDP1 cells with camptothecin (screen for TDP1 inhibitors). chicken DT40 Tdp1-/-;hTDP1 cells + 20 nM CPT, ATP luminescence, 48 h. Potency, µM (highest dose often 46.2 µM), hits mostly inhibitors. hit rate 12% among 420,000. AID 686979; further: nearly all actives have a fitted effect of over 55% in size
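Chicken DT40 Tdp1-/- cells complemented with human TDP1, 400 cells/well, exposed to compounds plus 20 nM camptothecin for at least 48 h at 37 C; viability read as ATP content by CellTiter-Glo luminescence.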
IL-1B inflam inh – inflammasome signaling inhibition, IL-1 beta readout; THP-1 LPS/ATP IL-1B secretion, AlphaLISA, 16 h; stronger effect = lower value; activity change, % at 57.5 µM; hit rate 4.7% among 360,000; AID 743279; in the data active means activity change below about -50%; inconclusive means mostly about -30% to -49%
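Secreted IL-1B measured by AlphaLISA bead assay after 16 h compound exposure of THP-1 cells; compounds (final up to 57.5 uM) added 1 h before LPS (250 ng/mL) and ATP (1.25 mM) stimulation; lower signal means less secretion.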
HT1080 IDH1KD tx – HT-1080 IDH1 knockdown cell toxicity (counter line). HT-1080 IDH1 knockdown viability, ATP luminescence, 48 h. Potency, µM (doses to about 46.1 µM), actives largely listed as cytotoxic. hit rate 2% among 360,000
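Cytotoxicity counter-line: IDH1KD HT-1080, 48 h, CellTiter-Glo. Curves classed by r2, magnitude and activity.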
DT40 TDP1 no CPT – qHTS for Inhibitors of human tyrosyl-DNA phosphodiesterase 1 (TDP1): qHTS in cells in absence of CPT; DT40 Tdp1-/- hTDP1 cells, no CPT, ATP luminescence, 48 h; hit rate 15% among 420,000; Potency, µM (series often up to 46.2 µM), usual class: inhibitors; further: nearly all actives have a fitted effect of over 55% in size
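Luminescent ATP content (CellTiter-Glo) served as the growth readout. Knockout chicken DT40 cells expressing human TDP1 were exposed to compounds without camptothecin for a minimum 48 hr at 37 °C.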
HT1080NT lethal – kills 2HG-producing HT-1080-NT fibrosarcoma cells; AID 686970; Potency, µM (titrated, usually from 46.1 µM), actives largely listed as cytotoxic; hit rate 1.6% among 360,000; HT-1080-NT fibrosarcoma viability, CellTiter-Glo ATP luminescence, 48 h;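 further: NT is the 2HG producing partner of a matched IDH1 knockdown line; nearly all actives have a fitted effect of over 55% in size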
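Compounds were tested in concentration-response format on HT-1080-NT cells for 48 hours at 37 degrees C. Cell viability came from CellTiter-Glo luminescence; curves were classified by r2, response magnitude and activity.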
Hits are given with their value; n = inactive; u = inconclusive; x = no result given; [ ] = dose if it differs, or a comment. Unless noted, the call rests on the fitted dose curve; in most records, active means well fitted curve in the direction sought with a large enough effect; inconclusive means small, poorly fitted or top-dose-only effect, or another doubt; inactive means no such curve, though single readings can be large; an effect the other way counts as inactive or inconclusive.

SMILES	DT40 TDP1 CPT	IL-1B inflam inh	HT1080 IDH1KD tx	DT40 TDP1 no CPT	HT1080NT lethal
CC(=O)c1ccc(NC(=O)CSc2ccc3nc(-c4ccccc4)cn3n2)cc1	u	x	x	25.9µM	x
CCN(CC)S(=O)(=O)c1ccc(OC)c(NC(=O)CSCc2c(C)noc2C)c1	u	n	n	23.1µM	n
CN(C(=O)c1ccoc1)c1ccc2ccccc2c1	13µM	n	n	u	n
COc1ccc(C(=O)CN2C(=O)c3ccccc3C2=O)cc1	n	n	n	n	n
COc1ccccc1CNC(=O)c1cccc(N2CCCS2(=O)=O)c1	n	x	x	u	x
COc1ccc2nc(NC(=O)C3CC(=O)N(c4ccc5c(c4)OCCO5)C3)sc2c1 (stereo unspecified)	u	n	n	u	n
Cc1noc(C)c1S(=O)(=O)NC(=O)C1(C)CCN1C(=O)CC(c1ccccc1)c1ccccc1 (stereo unspecified)	9.2µM	n	n	20.6µM	n
CC(=O)N1CCSc2ccc(S(=O)(=O)Nc3ccc(C)cc3)cc21	u	n	n	n	n
CC(C)N(Cc1ccccc1)C(=O)COC(=O)c1cc(S(=O)(=O)N(C)C)ccc1N1CCCC1	23µM	n	n	15µM	n
O=S(=O)(Nc1cccc(-c2ccc(N3CCCCC3)nn2)c1)c1cccs1	n	x	x	n	x
COc1ccccc1S(=O)(=O)N(C)C[C@@H]1OCc2cn(nn2)CCCC(=O)N([C@H](C)CO)C[C@H]1C	n	n	n	n	n
CC(C)N(Cc1nc(-c2ccc(Cl)cc2)no1)C(=O)c1ccco1	u	x	x	23µM	x
CCN(CC)CCCNC(=O)C(=O)Nc1ccc2nc3n(c(=O)c2c1)CCCCC3	n	x	x	n	x
Cc1sc2ncnc(N3CCCCC3C)c2c1C (stereo unspecified)	u	n	n	u	n
CCOCCn1c(CN2CCN(c3ccccc3)CC2)nc2c1c(=O)n(C)c(=O)n2C	16.4µM	n	n	16.4µM	n
C#CCOCCOCCOCCNc1nc(N2CCN(C(=O)CCCCCCCCCCNC(=O)Cn3cc(CCCCCN)nn3)CC2)nc(N2CCN(C(=O)CCCCCCCCCCNC(=O)[C@H]([C@@H](C)CC)n3cc(CCCCN=C(N)N)nn3)CC2)n1	21µM	-110	u	u	u
CC(Nc1ccc(F)cc1F)C(=O)NC(=O)NC1CCCCC1 (stereo unspecified)	n	n	n	n	n
COc1ccc(NC(=O)c2oc3ccc4c(c3c2C)C(=O)CC(C)(C)O4)cc1OC	21µM	x	x	12µM	x
Cc1ccccc1NC(=O)Cc1nc(COC(=O)CSc2ccccc2)cs1	n	n	n	n	n
CC(C)(C)c1ccc(OCCn2nc(C(=O)O)c3ccccc3c2=O)cc1	16µM	n	n	21µM	n
COC(=O)c1ccc(OC(=O)/C=C/c2ccco2)cc1	n	n	n	n	n
COc1ccc(CNCC(O)(c2ccccc2)c2ccc(Cl)cc2)cc1 (stereo unspecified)	u	n	n	21µM	u
COc1ccc(NC(=O)CSCC(=O)N(C)Cc2cccc(OC)c2OC)cc1	u	n	n	u	n
CCOC(=O)C1(CCc2ccccc2)CCN(Cc2ccc(C(=O)OC)cc2)CC1	u	n	n	16.4µM	n
O=C(OCC(=O)N1CCOCC1)c1cc(S(=O)(=O)N2CCOCC2)c(Cl)cc1Cl	n	-84.4	n	n	n
SMILES	DT40 TDP1 CPT	IL-1B inflam inh	HT1080 IDH1KD tx	DT40 TDP1 no CPT	HT1080NT lethal
COc1ccc(OC)c(Nc2nc3ccc(C)cc3n3cnnc23)c1	16µM	n	n	u	n
COc1ccc2c(c1)-c1nc(-n3ncc(C(=O)N(C)CCO)c3C3CC3)ncc1CC2	n[9.04 µM]	x	x	n	x
CC(=O)c1cccc(-c2ccnc3c2CC(C(=O)Nc2ccc4c(c2)OCO4)O3)c1 (stereo unspecified)	4.1µM	n	2.3µM	2.3µM	u
N#Cc1ccc(CN2CC[C@@]3(CCCN(C(=O)c4ccco4)C3)C2)cc1	n	x	x	n	x
Cc1ccc(S(=O)(=O)Nc2ccc3c(c2)C(=O)N([C@@H](C)CO)C[C@@H](C)[C@@H](CN(C)S(=O)(=O)c2ccccc2)OCCCC[C@H](C)O3)cc1	8.2µM	n	n	10µM	n
O=C(c1ccccc1-n1cccn1)N1CCOc2c(cc(-c3ncc(C(F)(F)F)cc3Cl)cc2OCC2CCCO2)C1 (stereo unspecified)	u	x	x	n	x
O=C(CCN1C(=O)/C(=C\c2cccc(Br)c2)SC1=S)N1CCOCC1	6.51µM	u	n	6.51µM	n
CCc1nc2c(OCCC3CCCCC3)cccn2c1N(C)C(=O)C1CC1	18µM	n	u	13µM	u
O=C(CCCCCCN1C(=O)c2ccccc2C1=O)N1CCC(c2ccccc2)C1 (stereo unspecified)	u	n	n	u	n
COC(=O)/C=c1/s/c(=C(/C#N)C(=O)NCc2ccccc2)n(-c2ccccc2)c1=O	n	n	n	n	n
CCc1ccc(C(C)NC(=O)Cn2cnc3c(=O)n(C)c(=O)n(C)c32)cc1 (stereo unspecified)	n	n	n	u	n
COc1ccc(CN=C(C)c2c(C(F)(F)F)[nH]n(-c3nc4ccccc4s3)c2=O)cc1	n	n	n	u	n
CCOC(=O)c1cc(-c2ccc(/C=C3/C(=O)N(c4ccc(C(=O)O)cc4)N=C3C)o2)ccc1Cl	u	n	n	15µM	u
O=C(c1ccc(C(F)(F)F)cc1)N1CCC(=O)N(C(CO)Cc2ccccc2)CC1 (stereo unspecified)	u	n	n	u	n
CCn1c(=O)cc(SCC(=O)Nc2cc(OC)c(OC)c(OC)c2)c2ccccc21	23µM	n	n	u	n
CS(=O)(=O)Nc1cccc(-c2ccc3ncnc(NC4CC4)c3c2)c1	8.2µM	x	x	6.51µM	x
CCCNC(=O)NC(=O)COC(=O)c1ccc(S(=O)(=O)N(C)c2ccccc2OC)cc1	29µM	n	n	21µM	n
COc1cc(S(=O)(=O)N2CCN(c3ccccc3)CC2)ccc1F	u	n	n	u	n
CCS(=O)(=O)Nc1cc(-c2cn3ccc(C)cc3n2)ccc1C	u	x	x	21µM	x
COc1ccccc1N1CCN(c2ccc(-c3nc(-c4ccccc4)no3)cc2[N+](=O)[O-])CC1	12µM	x	x	9.2µM	x
CC(C)(C)OC(=O)N1CCN(C(=O)c2[nH]cnc2C(=O)Nc2cccc(Cl)c2)CC1	u	n	n	n	n
Cc1ccc(NC(=O)Cn2c(=O)oc3cc(S(=O)(=O)N4CCC(C)CC4)ccc32)cc1C	14.6µM	n	u	u	u
CC1CCN(c2nc3ccc(C(=O)N4CCN(Cc5ccccc5)CC4)cc3s2)CC1	u	u	n	u	n
CC1(C(=O)NCc2cccs2)CCN1C(=O)Cc1ccc(Cl)cc1Cl (stereo unspecified)	u	n	n	u	n
Cc1ccccc1C(=O)N(Cc1nc(-c2ccc(Cl)cc2)no1)C(C)C	15µM	x	x	21µM	x
O=C(C1CCCCC1)N1C[C@@H](n2cc(-c3ccc(F)cc3)nn2)[C@H](O)C[C@@H]1c1ccc(Cl)cc1	18µM	u	u	23µM	u
Cc1ccc2cc(CCNS(=O)(=O)c3ccc(Br)cc3)c(=O)[nH]c2c1C	u	n	n	23µM	n
